PubChem BioAssay (Tox21)
Records with an inconclusive call do not appear. Calls of active or inactive are those of the source. Unless noted, the call rests on the fitted dose curve; in most records, active means well fitted curve in the direction sought with a large enough effect in the repeat runs; inconclusive means weak or mixed curves; inactive means no such curve, though single readings can be large; an effect the other way counts as inactive or inconclusive.

Key:
[1] = target: Estrogen receptor beta (Homo sapiens) (UniProt Q92731); experiment: qHTS assay to identify small molecule agonists of the estrogen receptor beta (ER-beta) signaling pathway (AID 1259377; active means well fitted activation curve with a large enough effect in the signal ratio in the repeat runs, not every such curve was filed as active; the % refers to the signal ratio)
Summary of the method: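 ER-beta-UAS-bla HEK293T (GripTite) cells carrying a UAS-driven beta-lactamase reporter, in medium with 2% charcoal-stripped FBS, were exposed to compounds for 16 hr at 37C; LiveBLAzer B/G FRET substrate was then added and fluorescence read after 2 hours at room temperature.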

[2] = target: Estrogen receptor beta (Homo sapiens) (UniProt Q92731); experiment: qHTS assay to identify small molecule antagonists of the estrogen receptor beta (ER-beta) signaling pathway (AID 1259378; active means well fitted inhibition curve with a large enough effect in the signal ratio in the repeat runs, not every such curve was filed as active; the % refers to the signal ratio)
Summary of the method: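 ER-beta-UAS-bla HEK293T (GripTite) cells in 2% charcoal-stripped FBS medium were preincubated 6 hr at 37C, dosed with compound, then stimulated with 1 nM E2 (final) for 16 hr; beta-lactamase reporter read by B/G FRET fluorescence after 2 hr substrate loading.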

[3] = qHTS assay to identify small molecule agonists of the androgen receptor (AR) signaling pathway in the presence of an antagonist - cell viability counter screen (AID 1259379);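 further: MDA-kb2 human breast cancer cells carrying an MMTV luciferase reporter; series mostly up to about 92 µM; nearly all actives have a fitted effect of over 25% in size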
Summary of the method: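 Viability counter screen: CellTiter-Fluor fluorescence, measured in the same wells as the luciferase read-out. MDA-kb2 cells, 3,000/well, with nilutamide at 3.0uM final and compounds at 15 concentrations, 16 hr at 37C, 0% CO2.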

[4] = qHTS assay to identify small molecule agonists of the estrogen receptor beta (ER-beta) signaling pathway - cell viability counter screen (AID 1259380); further: nearly all actives have a fitted effect of over 30% in size
Summary of the method: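 Luminescence read-out (CellTiter-Glo, 30 min, room temp) taken in the same wells as the beta-lactamase reporter assay; ER-beta-UAS-bla HEK293T cells exposed to DMSO-dissolved compounds for 16 hr at 37C in 2% charcoal-stripped FBS medium.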

[5] = qHTS assay to identify small molecule antagonists of the estrogen receptor beta (ER-beta) signaling pathway - cell viability counter screen (AID 1259382); further: series mostly up to about 92 µM; nearly all actives have a fitted effect of over 55% in size
Summary of the method: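 Luminescent ATP read-out (CellTiter-Glo, 30 min, RT) taken in the same wells as the bla reporter assay. HEK293T ER-beta-UAS-bla cells in 2% charcoal-stripped FBS were exposed to compounds with 1nM E2 for 16 hr at 37C.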

[6] = qHTS assay to identify small molecule agonists or antagonists of the thyroid stimulating hormone receptor (TSHR) signaling pathway - wild type cell line counter screen (AID 1259384; calls by dose curve)
Summary of the method: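 Wild-type HEK293 cells were plated 18 h at 37 C/5% CO2, pin-dosed with compound plus Ro20-1724 medium, held 30 min at room temperature, then given cAMP-d2 and anti-cAMP-cryptate; fluorescence was read after 1 h. Fifteen concentrations, triplicate.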

[7] = target: Thyrotropin receptor (Homo sapiens) (UniProt P16473); experiment: qHTS assay to identify small molecule antagonists of the thyroid stimulating hormone receptor (TSHR) signaling pathway (AID 1259385; calls by dose curve; further: nearly all actives have a fitted effect of over 20% in size)
Summary of the method: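 TSHR-HEK293 cells were plated and held 18 h at 37C/5% CO2, then given compound plus Ro20-1724 and stimulated with TSH at 1.5 ng/mL final. After 30 min at room temperature, cAMP was detected with cAMP-d2/anti-cAMP-cryptate (1 h) by fluorescence.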

[8] = qHTS assay to identify small molecule agonists of the estrogen receptor alpha (ER-alpha) signaling pathway in the presence of an antagonist - cell viability counter screen (AID 1259386);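 further: series mostly up to about 92 µM; cells exposed to compounds for 22 h at 37 °C before the viability read; nearly all actives have a fitted effect of over 30% in size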
Summary of the method: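 Read-out: CellTiter-Fluor fluorescence after 1hr reagent incubation, measured in the same wells as the luciferase readout. VM7Luc4E2 cells were exposed to 15 compound concentrations with 10.0nM ICI-182,780 for 22hr at 37C.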

[9] = target: Progesterone receptor (Homo sapiens) (UniProt P06401); experiment: qHTS assay to identify small molecule agonists of the progesterone receptor (PR) signaling pathway (AID 1346784; calls by dose curve; further: nearly all actives have a fitted effect of over 30% in size)
Summary of the method: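 PR-UAS-bla HEK 293T cells carrying a UAS-driven beta-lactamase reporter were seeded in medium with 2% charcoal-stripped FBS, preincubated 6 hr at 37C, then exposed to compounds in DMSO for 16 hr; agonism was read by LiveBLAzer B/G FRET fluorescence.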

[10] = target: Progesterone receptor (Homo sapiens) (UniProt P06401); experiment: qHTS assay to identify small molecule antagonists of the progesterone receptor (PR) signaling pathway (AID 1346795; active means well fitted inhibition curve with a large enough effect in the signal ratio in the repeat runs, not every such curve was filed as active; the % refers to the signal ratio)
Summary of the method: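 PR-UAS-bla HEK293T cells carrying a UAS-driven beta-lactamase reporter were plated in medium with 2% charcoal-stripped FBS and rested 6 hr at 37C. Compounds were added with 1 nM R5020 (final) for 16 hr, then FRET substrate loaded 2 hr at room temperature.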

[11] = qHTS assay to identify small molecule antagonists of the progesterone receptor (PR) signaling pathway - cell viability counter screen (AID 1346798); further: series mostly up to about 92 µM; nearly all actives have a fitted effect of over 50% in size
Summary of the method: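 PR-UAS-bla HEK293T cells in medium with 2% charcoal-stripped FBS were treated with compounds plus R5020 for 16 hr at 37C. Cell viability was then read by CellTiter-Glo luminescence after 30 min at room temperature in the same wells.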

[12] = qHTS assay to identify small molecule agonists of the progesterone receptor (PR) signaling pathway - cell viability counter screen (AID 1346799; calls by dose curve; further: nearly all actives have a fitted effect of over 45% in size)
Summary of the method: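 PR-UAS-bla HEK293T cells, 3,000 per well in medium with 2% charcoal-stripped FBS, were preincubated 6 hr at 37C, then exposed to compounds for 16 hr; viability was read as CellTiter-Glo luminescence after 30 min at room temperature.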

[13] = qHTS assay to identify small molecule antagonists of the TGF-beta/Smad signaling pathway - cell viability counter screen (AID 1346824); further: nearly all actives have a fitted effect of over 50% in size
Summary of the method: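 SBE-bla HEK 293T cells were plated overnight at 37 C, then given compounds in DMSO plus TGF-beta1 (added as 0.25 ng/mL solution) for 5 hr. After the bla read, CellTiter-Glo was added to the same wells and luminescence read after 30 min at room temperature.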

[14] = qHTS assay to identify small molecule agonists of the TGF-beta/Smad signaling pathway - cell viability counter screen (AID 1346829); further: top concentration of the series differs between compounds; nearly all actives have a fitted effect of over 45% in size
Summary of the method: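 In parallel with the Smad reporter read, viability of HEK 293T cells stably carrying SBE-bla is quantified by ATP luminescence following 5 hr compound treatment.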

[15] = qHTS assay to identify small molecule agonists of the TGF-beta/Smad signaling pathway (AID 1346859; active means well fitted activation curve with a large enough effect in the signal ratio in the repeat runs, not every such curve was filed as active; the % refers to the signal ratio; further: series mostly up to about 77 µM)
Summary of the method: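 HEK 293T cells stably carrying a beta-lactamase reporter driven by the Smad binding element were seeded overnight, exposed to DMSO-dissolved compounds for 5 hr at 37 C, 5% CO2, then loaded with FRET substrate for 2 hr at room temperature.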

[16] = Human pregnane X receptor (PXR) small molecule agonists, qHTS cell viability counter screen (AID 1346977); further: nearly all actives have a fitted effect of over 50% in size
Summary of the method: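 PXR-Luc HepG2 cells in medium with 5% charcoal-stripped FBS were pre-incubated 5hr, then exposed to compounds for 24hr at 37C. Viability was read in the same wells by CellTiter-Fluor fluorescence, reagent added after 23hr with a 1hr incubation.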

[17] = target: Estrogen receptor (Homo sapiens) (UniProt P03372); experiment: qHTS assay to identify small molecule agonists of the estrogen receptor alpha (ER-alpha) signaling pathway in the presence of an antagonist (AID 1259383; calls by dose curve; further: top concentration of the series differs between compounds; nearly all actives have a fitted effect of over 15% in size)
Summary of the method: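 Luciferase luminescence (ONE-Glo, 30min at room temperature) measured in VM7Luc4E2 cells after 22hr compound exposure at 15 concentrations, with 10.0nM ICI-182,780 final present; cells express endogenous ER-alpha and carry four EREs upstream of luciferase.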

[18] = target: Thyrotropin-releasing hormone receptor (Homo sapiens) (UniProt P34981); experiment: qHTS assay to identify small molecule antagonists of the thyrotropin-releasing hormone receptor (TRHR) signaling pathway (AID 1346877; active means well fitted inhibition curve with a large enough effect in the repeat runs, not every such curve was filed as active; further: series mostly up to about 51 µM)
Summary of the method: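 HEK293/TRHR cells, 18 h, 37 °C; Ca2+ dye 2 h; cpd 5 min RT; TRH 1 nM final; fluorescence read 3 min, 1 s intervals; 15 concs, triplicate.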

[19] = target: Thyrotropin-releasing hormone receptor (Homo sapiens) (UniProt P34981); experiment: qHTS assay to identify small molecule agonists of the thyrotropin-releasing hormone receptor (TRHR) signaling pathway (AID 1346891; calls by dose curve; further: series mostly up to about 58 µM)
Summary of the method: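 TRHR-expressing HEK293 cells were plated 18 h at 37 °C/5% CO2, loaded with calcium dye 2 h at 37 °C, then given compound in DMSO; fluorescence was read kinetically for 3 min at 1 s intervals.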
On the % scale 0 is the no-effect control and ±100 the full control effect.

Sequence of Estrogen receptor beta (Homo sapiens) (Q92731 whole entry, looked up): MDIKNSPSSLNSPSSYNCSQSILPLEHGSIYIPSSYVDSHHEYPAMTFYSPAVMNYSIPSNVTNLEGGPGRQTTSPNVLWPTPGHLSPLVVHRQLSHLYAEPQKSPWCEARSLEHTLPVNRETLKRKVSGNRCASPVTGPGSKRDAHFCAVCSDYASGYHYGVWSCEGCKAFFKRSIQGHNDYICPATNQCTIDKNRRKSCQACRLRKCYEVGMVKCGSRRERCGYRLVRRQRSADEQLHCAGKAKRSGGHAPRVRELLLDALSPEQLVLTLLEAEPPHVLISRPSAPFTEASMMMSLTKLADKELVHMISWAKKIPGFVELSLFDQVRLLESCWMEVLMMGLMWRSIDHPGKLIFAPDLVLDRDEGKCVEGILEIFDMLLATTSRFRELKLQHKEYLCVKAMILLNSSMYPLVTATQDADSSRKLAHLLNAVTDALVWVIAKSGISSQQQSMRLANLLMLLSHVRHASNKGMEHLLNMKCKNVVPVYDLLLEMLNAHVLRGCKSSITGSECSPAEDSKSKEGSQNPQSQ
Sequence of Thyrotropin receptor (Homo sapiens) (P16473 whole entry, looked up): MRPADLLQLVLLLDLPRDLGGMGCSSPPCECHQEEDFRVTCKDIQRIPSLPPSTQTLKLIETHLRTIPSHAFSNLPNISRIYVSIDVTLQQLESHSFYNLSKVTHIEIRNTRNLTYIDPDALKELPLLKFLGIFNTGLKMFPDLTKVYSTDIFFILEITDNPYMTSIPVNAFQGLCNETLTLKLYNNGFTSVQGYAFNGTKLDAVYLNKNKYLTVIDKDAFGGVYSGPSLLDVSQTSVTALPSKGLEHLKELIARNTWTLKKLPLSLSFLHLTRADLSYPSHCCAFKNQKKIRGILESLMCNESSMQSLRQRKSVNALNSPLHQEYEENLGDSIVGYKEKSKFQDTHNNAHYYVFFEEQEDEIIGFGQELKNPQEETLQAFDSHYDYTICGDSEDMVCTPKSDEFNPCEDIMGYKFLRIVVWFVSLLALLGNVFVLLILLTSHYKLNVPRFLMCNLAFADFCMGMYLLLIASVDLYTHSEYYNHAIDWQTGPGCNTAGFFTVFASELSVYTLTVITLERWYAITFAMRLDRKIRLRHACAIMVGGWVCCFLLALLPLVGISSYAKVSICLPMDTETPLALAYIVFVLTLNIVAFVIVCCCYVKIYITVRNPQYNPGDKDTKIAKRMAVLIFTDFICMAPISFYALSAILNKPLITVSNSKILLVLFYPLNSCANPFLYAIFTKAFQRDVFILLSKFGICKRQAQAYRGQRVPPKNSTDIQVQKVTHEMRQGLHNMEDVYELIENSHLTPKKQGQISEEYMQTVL
Sequence of Thyrotropin-releasing hormone receptor (Homo sapiens) (P34981 whole entry, looked up): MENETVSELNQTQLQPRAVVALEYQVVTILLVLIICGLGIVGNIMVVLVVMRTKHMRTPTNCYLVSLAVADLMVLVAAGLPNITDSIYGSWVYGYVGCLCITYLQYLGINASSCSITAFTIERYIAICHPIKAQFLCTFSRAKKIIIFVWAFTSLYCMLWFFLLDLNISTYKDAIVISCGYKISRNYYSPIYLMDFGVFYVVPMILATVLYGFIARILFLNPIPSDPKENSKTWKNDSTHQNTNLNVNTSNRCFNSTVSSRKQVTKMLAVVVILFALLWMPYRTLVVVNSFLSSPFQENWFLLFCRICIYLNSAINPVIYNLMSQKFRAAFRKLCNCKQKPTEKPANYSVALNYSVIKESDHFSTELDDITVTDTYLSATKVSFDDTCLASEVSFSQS
Sequence of Progesterone receptor (Homo sapiens) (P06401 whole entry, looked up): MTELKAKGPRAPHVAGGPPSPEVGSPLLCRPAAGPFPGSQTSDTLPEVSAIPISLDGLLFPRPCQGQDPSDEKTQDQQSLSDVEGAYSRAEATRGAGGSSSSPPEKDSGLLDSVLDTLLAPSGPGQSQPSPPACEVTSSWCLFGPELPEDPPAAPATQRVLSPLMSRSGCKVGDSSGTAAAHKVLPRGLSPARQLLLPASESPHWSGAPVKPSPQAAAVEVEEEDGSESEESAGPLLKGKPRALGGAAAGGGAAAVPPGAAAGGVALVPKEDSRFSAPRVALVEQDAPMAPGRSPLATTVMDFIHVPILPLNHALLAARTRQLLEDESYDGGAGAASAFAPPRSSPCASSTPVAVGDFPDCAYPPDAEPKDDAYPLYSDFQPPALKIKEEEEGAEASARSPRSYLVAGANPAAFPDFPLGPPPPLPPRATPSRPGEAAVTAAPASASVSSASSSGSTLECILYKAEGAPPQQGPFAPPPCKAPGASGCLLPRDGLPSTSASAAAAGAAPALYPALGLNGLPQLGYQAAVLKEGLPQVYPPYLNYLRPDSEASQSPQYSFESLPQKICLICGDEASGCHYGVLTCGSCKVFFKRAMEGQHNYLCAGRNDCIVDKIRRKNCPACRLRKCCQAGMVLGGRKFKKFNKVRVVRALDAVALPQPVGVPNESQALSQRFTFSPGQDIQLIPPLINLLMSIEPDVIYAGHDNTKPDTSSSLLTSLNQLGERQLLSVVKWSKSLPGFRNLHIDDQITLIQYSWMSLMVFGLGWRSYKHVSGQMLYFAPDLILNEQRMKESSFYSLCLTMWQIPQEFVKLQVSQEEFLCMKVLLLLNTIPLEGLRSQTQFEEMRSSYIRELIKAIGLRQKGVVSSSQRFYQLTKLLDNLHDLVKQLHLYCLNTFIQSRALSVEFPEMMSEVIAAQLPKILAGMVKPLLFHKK
Sequence of Estrogen receptor (Homo sapiens) (P03372 whole entry, looked up): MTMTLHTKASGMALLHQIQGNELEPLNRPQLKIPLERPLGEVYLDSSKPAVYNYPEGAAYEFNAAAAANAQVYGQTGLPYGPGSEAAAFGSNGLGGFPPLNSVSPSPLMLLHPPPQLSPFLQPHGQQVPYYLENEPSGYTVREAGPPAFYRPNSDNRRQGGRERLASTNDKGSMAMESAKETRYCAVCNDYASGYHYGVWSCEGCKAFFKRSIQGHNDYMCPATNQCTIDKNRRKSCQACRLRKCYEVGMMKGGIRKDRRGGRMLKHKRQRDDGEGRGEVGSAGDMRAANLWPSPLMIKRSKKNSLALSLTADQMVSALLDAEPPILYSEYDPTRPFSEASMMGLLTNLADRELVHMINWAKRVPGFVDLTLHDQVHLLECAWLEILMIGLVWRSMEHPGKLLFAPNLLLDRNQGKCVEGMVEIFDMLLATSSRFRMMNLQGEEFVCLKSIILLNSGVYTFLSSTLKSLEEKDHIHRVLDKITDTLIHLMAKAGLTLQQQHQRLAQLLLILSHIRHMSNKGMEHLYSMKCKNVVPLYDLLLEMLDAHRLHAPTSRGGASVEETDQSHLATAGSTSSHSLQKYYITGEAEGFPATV

CC(=O)OCC1=C(C(=O)O)N2C(=O)[C@@H](N)[C@H]2SC1
inactive: activation [1] -0.931% [at 19 µM] | activity, negative = inhibition [2] 21.8% [at 19 µM] | activity change, negative = cytotoxicity [3] 4.78% [at 19 µM] | activity change, negative = cytotoxicity [4] 0.632% [at 19 µM] | activity change, negative = cytotoxicity [5] -2.02% [at 19 µM] | cAMP activity change [6] 4.85% [at 18.9 µM] | activity change, negative = inhibition [7] 1.01% [at 19 µM] | activity change, negative = cytotoxicity [8] -2.84% [at 19 µM] | activation [9] 0.683% [at 19 µM] | activity change, negative = inhibition [10] 0.73% [at 18.9 µM] | activity change, negative = cytotoxicity [11] 2.66% [at 18.9 µM] | activity change, negative = cytotoxicity [12] 3.69% [at 19 µM] | viability change, negative = cytotoxic [13] -0.755% [at 15.8 µM] | activity change, negative = cytotoxicity [14] -0.572% [at 15.8 µM] | activation [15] -1.32% [at 15.8 µM] | activity change, negative = cytotoxicity [16] 0.727% [at 19 µM]

CN(C)CCc1c[nH]c2cccc(OP(=O)(O)O)c12
inactive: Potency [1] | outcome [2] | Potency [3] | Potency [4] | Potency [5] | Potency [17] | Potency [9] | Potency [10] | Potency [11] | Potency [12] | outcome [13] | Potency [14] | Potency [18] | outcome [19] | Potency [16]

COP(=O)(OC)O/C(C)=C/C(=O)N(C)C
inactive: Potency [1] | outcome [2] | Potency [3] | Potency [4] | Potency [5] | Potency [17] | outcome [7] | Potency [8] | Potency [10] | Potency [11] | outcome [13] | Potency [14] | outcome [15] | outcome [19] | Potency [16]

C[N+]1(C)CCCCC1
inactive: Potency [1] | outcome [2] | Potency [3] | Potency [4] | Potency [5] | outcome [6] | outcome [7] | Potency [8] | Potency [10] | Potency [11] | Potency [14] | outcome [15] | Potency [18] | outcome [19] | Potency [16]

CCC(=O)c1ccc(Cl)cc1
inactive: Potency [1] | outcome [2] | Potency [3] | Potency [4] | Potency [5] | outcome [6] | outcome [7] | Potency [8] | Potency [9] | Potency [10] | Potency [11] | Potency [12] | outcome [13] | Potency [14] | outcome [15] | Potency [18] | outcome [19] | Potency [16]

Cl/C=C/CCl
inactive: Potency [1] | outcome [2] | Potency [3] | Potency [4] | Potency [5] | outcome [6] | outcome [7] | Potency [8] | Potency [9] | Potency [11] | Potency [12] | outcome [13] | Potency [14] | outcome [15] | Potency [16]

CC[C@H](N)c1ccccc1
inactive: Potency [1] | outcome [2] | Potency [3] | Potency [4] | Potency [5] | Potency [17] | outcome [7] | Potency [8] | Potency [10] | Potency [11] | Potency [12] | outcome [13] | Potency [14] | outcome [15] | Potency [16]

CCN[C@@H](C)Cc1ccccc1
inactive: Potency [1] | outcome [2] | Potency [3] | Potency [4] | Potency [5] | Potency [17] | outcome [7] | Potency [8] | Potency [9] | Potency [10] | Potency [12] | Potency [14] | outcome [15] | Potency [18] | outcome [19] | Potency [16]
